# Measurements as given in PubChem BioAssay (NCATS).
# Inconclusive results are not listed. Where a call stands in place of a potency, no number is given. Calls of active or inactive are those of the source. Unless noted, calls follow the shape of the dose curve; as a rule, active = well fitted curve in the direction sought with a large enough effect; inconclusive = small, poorly fitted or top-dose-only effect, or another doubt; inactive = no such curve, though single readings can be large; an effect the other way counts as inactive or inconclusive.
# What was measured:
# [1] = system: Zika virus NS2B-NS3 protease; assay: Primary screen GU AMC qHTS for Zika virus inhibitors (AID 1347154); also: nearly all actives have a fitted effect of over 70% in size
# Summary of the method: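 Unlinked Zika NS2B hydrophilic domain–NS3 protease complex at 25 nM in 10 mM Tris-HCl pH 8.0, 0.01% Tween 20, with an AMC peptide substrate. Fluorescence change (340/450 nm) over 15 min at room temperature, normalized to controls, fitted to 4-parameter Hill.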
# [2] = target: Cytochrome P450 3A4 (Homo sapiens) (UniProt P08684); assay: qHTS Assay for Inhibitors and Substrates of Cytochrome P450 3A4 (AID 884); also: potency is read from the fitted curve at half-maximal effect; nearly all actives have a fitted effect of over 50% in size
# Cytochrome P450 3A4 (Homo sapiens), sequence (P08684 whole entry, looked up): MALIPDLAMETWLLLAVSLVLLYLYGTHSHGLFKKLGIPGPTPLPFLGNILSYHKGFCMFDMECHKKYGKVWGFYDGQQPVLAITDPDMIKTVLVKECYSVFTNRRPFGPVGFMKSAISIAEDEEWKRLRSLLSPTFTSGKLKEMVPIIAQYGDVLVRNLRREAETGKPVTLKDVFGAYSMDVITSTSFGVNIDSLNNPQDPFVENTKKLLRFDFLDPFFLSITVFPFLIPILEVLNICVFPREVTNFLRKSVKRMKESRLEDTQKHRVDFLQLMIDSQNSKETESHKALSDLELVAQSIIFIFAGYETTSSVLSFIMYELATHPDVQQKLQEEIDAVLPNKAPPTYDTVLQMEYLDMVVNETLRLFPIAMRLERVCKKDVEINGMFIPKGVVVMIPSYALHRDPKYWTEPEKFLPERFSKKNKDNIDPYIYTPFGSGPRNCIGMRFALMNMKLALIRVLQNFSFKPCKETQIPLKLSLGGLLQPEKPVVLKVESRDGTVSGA
# Summary of the method: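 20 nM human CYP3A4 with 25 uM Luciferin-PPXE (at KM) in 200 mM KPO4, preincubated 10 min with compound; NADPH regeneration started a 60 min RT reaction. Luciferin detected by luminescence, normalized to 57 uM ketoconazole as full inhibition.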
# [3] = target: Cytochrome P450 3A4 (Homo sapiens) (UniProt P08684); assay: qHTS Assay for Activators of Cytochrome P450 3A4 (AID 885); also: nearly all actives have a fitted effect of over 65% in size
# Summary of the method: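 Quantitative HTS format: compounds preincubated with 20nM human CYP3A4 and Luciferin-PPXE substrate at KM, reaction started by NADPH regeneration, stopped after 60 min, luciferase luminescence read 20 min later.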
# [4] = Confirmation and Secondary Assay for Modulators of Hemoglobin Beta Chain Splicing at IVS2 654 locus (AID 910);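 also: HeLa cells stably carrying EGFP split by mutant beta-globin IVS2-654 intron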
# Summary of the method: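 HeLa cells stably expressing EGFP interrupted by β-globin IVS2-654 intron, seeded overnight in Opti-MEM/2% FCS, then treated 2 days at 37 °C. Restored splicing read as total peak GFP intensity per well by laser scanning cytometry (488 nm excitation, 500–520 nm emission); 500 nM antisense PNA as control.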
# [5] = Confirmation and Secondary Assay for Modulators of Hemoglobin Beta Chain Splicing at IVS2 705 locus (AID 930);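 also: HeLa cells stably expressing the EGFP-705 splicing reporter; GFP fluorescence per well restored by corrected splicing of the IVS2-705 intron in EGFP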
# Summary of the method: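 HeLa IVS2-705 EGFP reporter cells, 500/well, compound 2 d at 37C; correct splicing yields fluorescent EGFP. Control: 500 nM antisense PNA. Read-out: total peak GFP intensity.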
# [6] = target: Ubiquitin carboxyl-terminal hydrolase 1 (Homo sapiens) (UniProt O94782); assay: Inhibitors of USP1/UAF1: Pilot qHTS (AID 504865); also: potency is read from the fitted curve at half-maximal effect; nearly all actives have a fitted effect of over 35% in size
# Ubiquitin carboxyl-terminal hydrolase 1 (Homo sapiens), sequence (O94782 whole entry, looked up): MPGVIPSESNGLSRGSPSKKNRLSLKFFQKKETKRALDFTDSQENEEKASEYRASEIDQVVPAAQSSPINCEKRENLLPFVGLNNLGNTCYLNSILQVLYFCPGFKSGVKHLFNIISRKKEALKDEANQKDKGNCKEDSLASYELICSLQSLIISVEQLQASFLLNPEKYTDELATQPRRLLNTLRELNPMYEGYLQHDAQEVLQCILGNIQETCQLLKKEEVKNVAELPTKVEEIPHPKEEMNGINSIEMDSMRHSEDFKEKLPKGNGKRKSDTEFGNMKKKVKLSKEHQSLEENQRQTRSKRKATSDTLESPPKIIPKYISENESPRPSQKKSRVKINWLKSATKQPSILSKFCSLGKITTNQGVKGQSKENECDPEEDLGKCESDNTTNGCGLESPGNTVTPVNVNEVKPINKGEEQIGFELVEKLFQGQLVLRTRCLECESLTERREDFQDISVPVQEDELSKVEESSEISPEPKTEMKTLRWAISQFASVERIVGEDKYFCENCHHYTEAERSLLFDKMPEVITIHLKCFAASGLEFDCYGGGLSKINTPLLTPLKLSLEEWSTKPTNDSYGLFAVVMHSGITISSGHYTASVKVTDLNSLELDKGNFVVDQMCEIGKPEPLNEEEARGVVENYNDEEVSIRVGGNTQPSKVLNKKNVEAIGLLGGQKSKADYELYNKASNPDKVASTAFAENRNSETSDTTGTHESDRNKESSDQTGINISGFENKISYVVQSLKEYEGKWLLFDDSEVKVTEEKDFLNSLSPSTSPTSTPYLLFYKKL
# Summary of the method: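 Enzyme-free wells gave the negative control, while test wells held 1nM USP1/UAF1 preincubated with compound for 15 min at room temperature. Ub-Rho at 150nM final started the reaction, and fluorescence at 480/540 nm was recorded kinetically.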
# [7] = target: Furin (Homo sapiens) (UniProt P09958); assay: Furin counterscreen qHTS for Zika virus inhibitors (AID 1347149);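 also: purified recombinant full-length human furin enzyme at 5 nM; fluorescence gain from furin cutting a BOC-RVRR-AMC peptide substrate over 15 min; top concentration of the series differs between compounds; nearly all actives have a fitted effect of over 70% in size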
# Furin (Homo sapiens), sequence (P09958 whole entry, looked up): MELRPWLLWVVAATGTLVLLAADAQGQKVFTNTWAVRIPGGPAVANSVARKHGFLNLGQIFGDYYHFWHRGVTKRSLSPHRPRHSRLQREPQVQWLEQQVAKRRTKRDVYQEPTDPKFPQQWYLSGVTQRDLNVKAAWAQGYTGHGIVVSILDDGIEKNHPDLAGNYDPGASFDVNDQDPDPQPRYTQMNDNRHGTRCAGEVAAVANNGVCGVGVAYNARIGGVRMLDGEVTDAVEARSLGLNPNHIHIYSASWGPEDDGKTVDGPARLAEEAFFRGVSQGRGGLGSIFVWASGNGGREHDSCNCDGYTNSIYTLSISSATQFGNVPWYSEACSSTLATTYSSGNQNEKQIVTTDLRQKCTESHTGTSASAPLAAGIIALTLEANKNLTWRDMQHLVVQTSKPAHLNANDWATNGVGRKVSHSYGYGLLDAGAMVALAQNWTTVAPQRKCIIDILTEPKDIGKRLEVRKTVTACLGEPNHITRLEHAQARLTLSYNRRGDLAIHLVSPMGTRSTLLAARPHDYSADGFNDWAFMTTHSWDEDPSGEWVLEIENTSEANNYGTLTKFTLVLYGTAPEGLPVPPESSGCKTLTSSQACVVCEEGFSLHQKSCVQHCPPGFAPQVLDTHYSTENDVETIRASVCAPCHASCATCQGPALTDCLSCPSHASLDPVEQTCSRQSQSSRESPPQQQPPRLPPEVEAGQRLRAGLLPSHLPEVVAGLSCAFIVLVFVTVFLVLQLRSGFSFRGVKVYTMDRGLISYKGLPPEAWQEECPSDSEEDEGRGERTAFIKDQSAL
# Summary of the method: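 Fluorogenic cleavage of BOC-RVRR-AMC (2 microM final, Km ~15 µM) was monitored (ex 340, em 450 nm) at 37C after 15 min RT preincubation of 5 nM furin with compounds in HEPES pH 7.0 buffer with CaCl2 and Triton X-100. Percent inhibition was fitted to a 4-parameter Hill curve.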
# [8] = system: Zika virus NS2B-NS3 protease (unlinked complex); assay: Confirmatory screen GU AMC qHTS for Zika virus inhibitors (AID 1347153); also: potency is read from the fitted curve at half-maximal effect; nearly all actives have a fitted effect of over 70% in size
# Summary of the method: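 Unlinked enzyme 25 nM, Tris pH 8.0/0.01% Tween 20; cpd 15 min RT, dark; + AMC substrate 10 µM (Km 18.3 µM); 340/450 nm read at t0 and 15 min; % inhibition → 4-param fit.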
# [9] = Confirmatory screen NINDS Rhodamine qHTS for Zika virus inhibitors (AID 1347161); also: potency is read from the fitted curve at half-maximal effect; nearly all actives have a fitted effect of over 60% in size
# Summary of the method: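 qHTS dose-response: 25 nM linked protease, pH 8.0 Tris/Tween buffer, cpd titration, 15 min RT preinc, 1.5 microM Rhod110 peptide, 15 min reaction (~15% conversion), Ex480/Em540; 4-parameter Hill fit.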
# [10] = system: Zika virus NS2B-NS3 protease (linked); assay: 384 well plate NINDS AMC confirmatory qHTS for Zika virus inhibitors (AID 1347163); details: Recombinant NS2B-NS3 protease, Ac-VKTGKR-AMC fluorescence; also: potency is read from the fitted curve at half-maximal effect; nearly all actives have a fitted effect of over 50% in size
# Summary of the method: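 Linked NS2B-NS3 protease (final 5 nM, 30 nM or 60 nM) was preincubated with compounds (final up to 1 mM) for ~15 minutes. Ac-VKTGKR-AMC substrate (final 30 microM) then reacted for 25 minutes at room temperature in the dark. Fluorescence (ex 355/em 460 nm) was normalized to no-enzyme and no-inhibitor controls.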
# [11] = Vero cells viability qHTS for Zika virus inhibitors (AID 1347167)
# Summary of the method: (§1)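 Cells seeded at 2.5 x 10^5 cells/mL in DMEM with 4% FBS and attached overnight at 37 degrees C, then exposed to compound for 24 to 48 hours. Viability read as ATP content by CellTiter Glo luminescence.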
# [12] = HepG2 cells viability qHTS for Zika virus inhibitors (AID 1347168); also: potency is read from the fitted curve at half-maximal effect
# Summary of the method: as §1
# [13] = Tertiary RLuc qRT-PCR qHTS assay for Zika virus inhibitors (AID 1347169); also: potency is read from the fitted curve at half-maximal effect; nearly all actives have a fitted effect of over 55% in size
# Summary of the method: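 Inhibition of ZIKV-RLuc replication in Vero cells, read as Renilla luminescence 1-1.5 hrs after live-cell substrate addition, following 48-72 hrs infection at MOI 1-2 in presence of compound.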
# [14] = Primary qHTS for small molecule stabilizers of the endoplasmic reticulum resident proteome: Secreted ER Calcium Modulated Protein (SERCaMP) assay (AID 1508630)
# Summary of the method: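 GLuc-SERCaMP-expressing SH-SY5Y cells, pretreated 16 h with compound, are challenged with thapsigargin to empty ER calcium stores; after 4 h, coelenterazine is added directly to the medium and luminescence is imaged.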
# [15] = target: Rap guanine nucleotide exchange factor 3 (Homo sapiens) (UniProt O95398); assay: Confirmatory qHTS for antagonist of cAMP-regulated guanine nucleotide exchange factor 3 (EPAC1) (AID 1645880); also: potency is read from the fitted curve at half-maximal effect; nearly all actives have a fitted effect of over 55% in size
# Rap guanine nucleotide exchange factor 3 (Homo sapiens), sequence (O95398 whole entry, looked up): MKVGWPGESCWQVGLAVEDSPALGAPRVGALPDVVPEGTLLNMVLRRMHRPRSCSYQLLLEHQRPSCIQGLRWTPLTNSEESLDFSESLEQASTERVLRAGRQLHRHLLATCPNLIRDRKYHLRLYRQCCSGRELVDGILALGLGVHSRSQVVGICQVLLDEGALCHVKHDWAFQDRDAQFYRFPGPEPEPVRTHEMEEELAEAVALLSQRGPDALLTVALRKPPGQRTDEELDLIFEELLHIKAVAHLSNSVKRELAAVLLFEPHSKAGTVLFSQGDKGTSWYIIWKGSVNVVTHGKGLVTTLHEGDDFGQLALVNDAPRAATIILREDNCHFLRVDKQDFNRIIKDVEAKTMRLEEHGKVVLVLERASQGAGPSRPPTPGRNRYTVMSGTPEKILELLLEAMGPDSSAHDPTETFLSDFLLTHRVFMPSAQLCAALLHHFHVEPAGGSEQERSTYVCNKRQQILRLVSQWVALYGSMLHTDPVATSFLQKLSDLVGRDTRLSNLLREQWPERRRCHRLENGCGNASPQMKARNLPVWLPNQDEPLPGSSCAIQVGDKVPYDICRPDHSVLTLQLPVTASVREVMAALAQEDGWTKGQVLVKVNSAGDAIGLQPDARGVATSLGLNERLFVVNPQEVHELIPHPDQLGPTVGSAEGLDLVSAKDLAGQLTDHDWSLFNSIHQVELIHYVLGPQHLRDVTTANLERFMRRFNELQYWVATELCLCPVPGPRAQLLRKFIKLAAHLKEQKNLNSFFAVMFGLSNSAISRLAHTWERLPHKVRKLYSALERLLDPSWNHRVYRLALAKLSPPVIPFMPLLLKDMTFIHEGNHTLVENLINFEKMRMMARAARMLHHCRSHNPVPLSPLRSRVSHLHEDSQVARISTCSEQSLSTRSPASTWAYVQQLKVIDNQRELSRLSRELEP
# Summary of the method: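 Nucleotide exchange uses 100 nM EPAC1, 250 nM RAP1B-BODIPY-GDP and 50 uM GDP, with compounds in a concentration-titration series. After 5 min at room temperature, fluorescence (480 nm ex/540 nm em) is read every 5 min for 30 min. Data are normalized to control ATA and DMSO.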
# [16] = target: Rap guanine nucleotide exchange factor 3 (Homo sapiens) (UniProt O95398); assay: Confirmatory qHTS for agonist of cAMP-regulated guanine nucleotide exchange factor 3 (EPAC1) (AID 1645881);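 also: EPAC1 catalysed release of BODIPY-GDP from Rap1B seen as fluorescence loss; nearly all actives have a fitted effect of over 75% in size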
# [17] = target: Rap guanine nucleotide exchange factor 4 (Homo sapiens) (UniProt Q8WZA2); assay: Confirmatory qHTS for agonist of cAMP-regulated guanine nucleotide exchange factor 4 (EPAC2) (AID 1645884);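 also: nucleotide exchange releases bodipy-GDP from Rap1 and this lowers its fluorescence; nearly all actives have a fitted effect of over 65% in size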
# Rap guanine nucleotide exchange factor 4 (Homo sapiens), sequence (Q8WZA2 whole entry, looked up): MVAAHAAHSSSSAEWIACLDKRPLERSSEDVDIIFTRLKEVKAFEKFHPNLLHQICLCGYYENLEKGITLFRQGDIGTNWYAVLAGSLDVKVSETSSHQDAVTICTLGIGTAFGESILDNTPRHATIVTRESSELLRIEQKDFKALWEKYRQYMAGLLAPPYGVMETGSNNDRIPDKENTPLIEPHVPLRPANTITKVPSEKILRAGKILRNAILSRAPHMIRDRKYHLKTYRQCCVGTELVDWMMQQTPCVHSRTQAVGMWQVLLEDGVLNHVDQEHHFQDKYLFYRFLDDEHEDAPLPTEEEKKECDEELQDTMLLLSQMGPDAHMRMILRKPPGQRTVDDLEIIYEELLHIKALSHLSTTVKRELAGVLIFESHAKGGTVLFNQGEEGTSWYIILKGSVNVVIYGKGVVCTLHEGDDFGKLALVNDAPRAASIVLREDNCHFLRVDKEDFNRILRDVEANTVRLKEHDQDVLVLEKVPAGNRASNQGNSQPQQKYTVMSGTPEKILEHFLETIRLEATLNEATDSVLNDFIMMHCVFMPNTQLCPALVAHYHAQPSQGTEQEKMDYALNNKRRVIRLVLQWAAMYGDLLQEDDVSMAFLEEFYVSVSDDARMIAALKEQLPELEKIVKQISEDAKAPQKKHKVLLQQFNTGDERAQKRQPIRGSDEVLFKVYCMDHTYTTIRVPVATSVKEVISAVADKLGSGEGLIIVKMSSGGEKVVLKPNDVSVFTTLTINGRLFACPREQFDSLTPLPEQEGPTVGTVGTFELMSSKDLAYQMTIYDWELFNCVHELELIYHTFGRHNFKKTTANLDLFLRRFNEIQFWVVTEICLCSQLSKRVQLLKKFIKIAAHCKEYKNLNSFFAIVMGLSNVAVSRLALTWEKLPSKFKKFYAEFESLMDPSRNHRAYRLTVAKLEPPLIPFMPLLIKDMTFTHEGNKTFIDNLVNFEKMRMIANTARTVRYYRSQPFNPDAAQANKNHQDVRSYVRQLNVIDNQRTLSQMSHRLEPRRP
# [18] = target: Rap guanine nucleotide exchange factor 4 (Homo sapiens) (UniProt Q8WZA2); assay: Confirmatory qHTS for antagonist of cAMP-regulated guanine nucleotide exchange factor 4 (EPAC2) (AID 1645885); also: nearly all actives have a fitted effect of over 25% in size
# [19] = target: Nucleoprotein (Lymphocytic choriomeningitis virus (strain Armstrong)) (UniProt P09992); assay: qHTS for Inhibitors of the Functional Ribonucleoprotein Complex (vRNP) of Lymphocytic Choriomeningitis Arenaviruses (LCMV): LCMV Primary Screen - GLuc reporter signal (AID 1347086; calls by dose curve; also: potency is read from the fitted curve at half-maximal effect; nearly all actives have a fitted effect of over 70% in size)
# Nucleoprotein (Lymphocytic choriomeningitis virus (strain Armstrong)), sequence (P09992 whole entry, looked up): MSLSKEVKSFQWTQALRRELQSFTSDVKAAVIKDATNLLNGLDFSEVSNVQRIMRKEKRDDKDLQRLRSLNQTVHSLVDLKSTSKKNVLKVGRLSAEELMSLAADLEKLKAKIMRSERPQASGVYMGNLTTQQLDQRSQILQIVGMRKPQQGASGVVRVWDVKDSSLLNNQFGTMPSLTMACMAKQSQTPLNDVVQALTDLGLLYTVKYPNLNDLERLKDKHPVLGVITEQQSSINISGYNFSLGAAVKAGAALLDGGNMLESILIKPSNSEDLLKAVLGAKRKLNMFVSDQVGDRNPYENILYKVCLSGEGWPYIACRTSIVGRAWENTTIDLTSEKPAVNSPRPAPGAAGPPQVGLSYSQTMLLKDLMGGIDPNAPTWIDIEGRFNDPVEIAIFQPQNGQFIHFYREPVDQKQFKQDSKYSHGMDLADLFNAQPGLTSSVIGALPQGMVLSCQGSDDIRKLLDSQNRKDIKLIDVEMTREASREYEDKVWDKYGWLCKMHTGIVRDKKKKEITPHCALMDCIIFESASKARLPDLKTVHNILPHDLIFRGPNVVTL
# [20] = Cytotoxicity counterscreen for inhibitors of SARS-CoV-2 cell entry (AID 1645845; calls by dose curve; also: nearly all actives have a fitted effect of over 50% in size)
# Summary of the method: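 HEK293-ACE2 cells (Expi293F stably expressing human ACE2) seeded overnight, then compound for 1 h plus 48 h at 37C. Viability as ATP content by luminescence; normalized to wells with cells and media-only wells.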
# [21] = Primary qHTS to identify inhibitors of SARS-CoV-2 cell entry (AID 1645846; calls by dose curve; also: nearly all actives have a fitted effect of over 45% in size); details: activity change, negative = inhibition: at 57.1 µM (top of the series) unless noted
# Summary of the method: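 Using luciferase-reporting pseudoviruses carrying Wuhan-Hu-1 spike, the screen tracks entry into stably ACE2-expressing cells over 48 hr. Activity is expressed relative to spike particles versus particles lacking any fusion protein.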
compound,measurement,setting,value
N#Cc1c(Oc2cccc(OS(=O)(=O)CCCC(F)(F)F)c2)cccc1C(F)(F)F,Potency,[1],inactive
CC(C)=CCCC1(C)C=Cc2c(O)c3c(c(CC=C(C)C)c2O1)OC12C(=CC4CC1C(C)(C)OC2(C/C=C(/C)C(=O)O)C4O)C3=O (stereo not drawn),Potency,[2],20 µM (active)
same,Potency,[3],inactive
same,Potency,[4],inactive
same,outcome,[5],inactive
same,Potency,[6],35.5 µM (active)
same,Potency,[7],inactive
same,Potency,[8],17.1 µM (active)
same,Potency,[9],2.78 µM (active)
same,Potency,[10],126 µM (active)
same,Potency,[11],inactive
same,Potency,[12],18.6 µM (active)
same,Potency,[13],5.87 µM (active)
same,Potency,[14],inactive
same,Potency,[15],28 µM (active)
same,outcome,[16],inactive
same,outcome,[17],inactive
same,Potency,[18],inactive
Cc1ccc2c(=O)c3cccc(CC(=O)O)c3oc2c1C,Potency,[19],38.5 µM (active)
same,Potency,[20],inactive
same,"activity change, negative = inhibition",[21],-28.2%
CCCCCCC(C)(C)c1cc(OC)c2c(c1)OC(C)(C)[C@@H]1CC=C(C)C[C@@H]21,Potency,[1],inactive
COc1ccc(-c2cc(=O)c3c(O)cc(O[C@@H]4O[C@H](CO[C@@H]5O[C@@H](C)[C@H](O)[C@@H](O)[C@@H]5O)[C@@H](O)[C@H](O)[C@@H]4O)cc3o2)cc1O,Potency,[19],10.9 µM (active)
C[C@@H]1O[C@@H](O[C@H]2C[C@@H](O)[C@]3(CO)C4C(CC[C@]3(O)C2)[C@@]2(O)CC[C@H](C3=CC(=O)OC3)[C@@]2(C)C[C@H]4O)[C@H](O)[C@H](O)[C@H]1O (stereo partly drawn),Potency,[7],inactive
same,Potency,[1],inactive
same,Potency,[11],inactive
same,Potency,[13],0.234 µM (active)
same,Potency,[14],inactive
